Results as given in PubChem BioAssay (NCATS).
Results filed as inconclusive are left out. The source made the active and inactive calls. Calls follow the shape of the dose curve; as a rule, active = well fitted inhibition curve with a large enough effect; inconclusive = small, poorly fitted or top-dose-only effect; inactive = flat fitted curve, though single readings scatter.

Tested on: not listed separately
Test: qHTS profiling for inhibitors of Plasmodium falciparum proliferation (AID 504749);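 also: 0% = DMSO vehicle and full inhibition = artemisinin control; nearly all actives have a fitted effect of over 60% in size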
Settings: P. falciparum in erythrocytes, SYBR Green DNA, 72 h; at 28.7 µM (top of the series); parasite line A
Method in brief: (§1)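 Parasite proliferation within erythrocytes, 72 h exposure. Endpoint: SYBR Green I fluorescence after overnight lysis at room temperature. Controls: 0.29 uM artemisinin, DMSO.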

| Structure (SMILES) | activity, negative = inhibition |
| --- | --- |
| CC(=O)OCC(COC(C)=O)OC(C)=O | 4.58% (inactive) |
| O=C(O)c1ccccc1C(=O)Nc1ccc(S(=O)(=O)Nc2nccs2)cc1 | 16.3% (inactive) |
| O=C(NCN1CCOCC1)c1cnccn1 | -8.14% (inactive) |
| COc1ccc(C(=O)N2CCN(CC(=O)N3CCOCC3)CC2)cc1 | 2.87% (inactive) |
| COC(=O)c1ccc(O)cc1 | 3.79% (inactive) |
| O=c1[nH]c(=O)c2ccccc2o1 | 2.32% (inactive) |
| NC(=O)CC[C@@H](N)C(=O)O | 3.38% (inactive) |
| O=C(O)Cc1cn(-c2ccccc2)nc1-c1ccc(Cl)cc1 | 11.4% (inactive) |
| Cc1c(Cn2ccnc2)c2ccccc2n1CCC(=O)O | 14.7% (inactive) |
| O=c1[nH]cnc2nc[nH]c12 | -7.68% (inactive) |
| CCN(CC)S(=O)(=O)c1ccc(C(=O)O)cc1 | 7.39% (inactive) |
| N[C@@H](Cc1ccc(O)cc1)C(=O)O | 13.6% (inactive) |
| NS(=O)(=O)c1ccc(NC(=O)CCC(=O)O)cc1 | 0.494% (inactive) |
| CNCc1ccccc1 | 11.1% (inactive) |
| O=C(OOC(=O)c1ccccc1)c1ccccc1 | -10.4% (inactive) |

Same assay, conditions: P. falciparum in erythrocytes, SYBR Green DNA, 72 h; at 28.7 µM (top of the series); parasite line B

| Structure (SMILES) | activity, negative = inhibition |
| --- | --- |
| CC(C)C[C@@H](N)C(=O)O | 22.5% (inactive) |
| COc1ccc(O)cc1 | -15.4% (inactive) |
| COc1ccccc1OC(=O)Oc1ccccc1OC | 5.57% (inactive) |
| CCCNC(C)(C)COC(=O)c1ccccc1 | 9.96% (inactive) |
| Cc1cccc(C)c1NC(=O)CC12CCCN1CCC2 | 0.226% (inactive) |
| C[C@@H]1O[C@@H](OC[C@H]2O[C@@H](Oc3c(-c4ccc(O)c(O)c4)oc4cc(O)cc(O)c4c3=O)[C@H](O)[C@@H](O)[C@@H]2O)[C@H](O)[C@H](O)[C@H]1O | 8.33% (inactive) |
| COC(=O)c1cccnc1 | 16.6% (inactive) |
| CC(C(=O)O)c1ccc2c(c1)Cc1cccnc1O2 (stereo not given) | -1.86% (inactive) |
| CCOc1ccc(C(=O)OCCN(CC)CC)cc1 | 3.64% (inactive) |
| CC(C)c1cc2c(cc1S(=O)(=O)O)[C@@]1(C)CCC[C@@](C)(C(=O)O)[C@@H]1CC2 | -0.445% (inactive) |
| CCN(CC)CC1CCCCN1CC(=O)N1c2ccccc2C(=O)Nc2cccnc21 (stereo not given) | 1.05% (inactive) |
| Cc1cc(=O)[nH]c(=S)[nH]1 | 5.6% (inactive) |
| CCOc1cc(NC(C)=O)ccc1C(=O)OC | 12.8% (inactive) |
| CCCCCCCCCCCCCCCCN | 3.84% (inactive) |
| NNC(=O)CP(=O)(c1ccccc1)c1ccccc1 | 6.41% (inactive) |
| CCCCCC(N)=O | 8.74% (inactive) |
| O[C@@H]1CO[C@H]2[C@@H]1OC[C@@H]2O | 1.12% (inactive) |

| Structure (SMILES) | activity, negative = inhibition |
| --- | --- |
| CCCCCCCCCCCCCCCCCCO | 2.31% (inactive) |
| NNc1nnc(NN)c2ccccc12 | 18.1% (inactive) |
| CC(=O)OCC(COC(C)=O)OC(C)=O | 8.38% (inactive) |
| O=C(O)c1ccccc1C(=O)Nc1ccc(S(=O)(=O)Nc2nccs2)cc1 | 12.3% (inactive) |
| O=C(NCN1CCOCC1)c1cnccn1 | 11.7% (inactive) |
| COc1ccc(C(=O)N2CCN(CC(=O)N3CCOCC3)CC2)cc1 | 20.6% (inactive) |
| COC(=O)c1ccc(O)cc1 | 9.44% (inactive) |
| O=c1[nH]c(=O)c2ccccc2o1 | 10.5% (inactive) |
| NC(=O)CC[C@@H](N)C(=O)O | 6.23% (inactive) |
| O=C(O)Cc1cn(-c2ccccc2)nc1-c1ccc(Cl)cc1 | 9.39% (inactive) |
| Cc1c(Cn2ccnc2)c2ccccc2n1CCC(=O)O | 0.623% (inactive) |
| O=c1[nH]cnc2nc[nH]c12 | 15.5% (inactive) |
| CCN(CC)S(=O)(=O)c1ccc(C(=O)O)cc1 | 20.6% (inactive) |
| N[C@@H](Cc1ccc(O)cc1)C(=O)O | 10.5% (inactive) |
| NS(=O)(=O)c1ccc(NC(=O)CCC(=O)O)cc1 | 7.64% (inactive) |
| CNCc1ccccc1 | 15.3% (inactive) |
| O=C(OOC(=O)c1ccccc1)c1ccccc1 | 7.71% (inactive) |

Tested on: 3D7
Test: as above
Settings: P. falciparum in erythrocytes, SYBR Green DNA, 72 h; series mostly up to 28.7 µM; activity, negative = inhibition: at the top concentration
Method in brief: as §1

| Structure (SMILES) | activity, negative = inhibition |
| --- | --- |
| CC(C)C[C@@H](N)C(=O)O | 1.38% (inactive) |
| COc1ccc(O)cc1 | -12% (inactive) |
| COc1ccccc1OC(=O)Oc1ccccc1OC | 0.789% (inactive) |
| CCCNC(C)(C)COC(=O)c1ccccc1 | 5.81% (inactive) |
| Cc1cccc(C)c1NC(=O)CC12CCCN1CCC2 | -9.62% (inactive) |
| C[C@@H]1O[C@@H](OC[C@H]2O[C@@H](Oc3c(-c4ccc(O)c(O)c4)oc4cc(O)cc(O)c4c3=O)[C@H](O)[C@@H](O)[C@@H]2O)[C@H](O)[C@H](O)[C@H]1O | 1.82% (inactive) |
| COC(=O)c1cccnc1 | -5.05% (inactive) |
| CC(C(=O)O)c1ccc2c(c1)Cc1cccnc1O2 (stereo not given) | 1.73% (inactive) |
| CCS(=O)(=O)CCn1c([N+](=O)[O-])cnc1C | 0.446% [at 12.8 µM] (inactive) |
| CCOc1ccc(C(=O)OCCN(CC)CC)cc1 | 3.3% (inactive) |
| CC(C)c1cc2c(cc1S(=O)(=O)O)[C@@]1(C)CCC[C@@](C)(C(=O)O)[C@@H]1CC2 | 6.03% (inactive) |
| CCN(CC)CC1CCCCN1CC(=O)N1c2ccccc2C(=O)Nc2cccnc21 (stereo not given) | 1.87% (inactive) |
| Cc1cc(=O)[nH]c(=S)[nH]1 | 0.597% (inactive) |
| CCOc1cc(NC(C)=O)ccc1C(=O)OC | 0.977% (inactive) |
| CCCCCCCCCCCCCCCCN | 5.85% (inactive) |
| NNC(=O)CP(=O)(c1ccccc1)c1ccccc1 | 1.58% (inactive) |
| CCCCCC(N)=O | 1.99% (inactive) |
| O[C@@H]1CO[C@H]2[C@@H]1OC[C@@H]2O | -0.0617% (inactive) |

| Structure (SMILES) | activity, negative = inhibition |
| --- | --- |
| CCCCCCCCCCCCCCCCCCO | -0.638% (inactive) |
| NNc1nnc(NN)c2ccccc12 | -2.92% (inactive) |
| CN/C(=C\[N+](=O)[O-])NCCSCc1csc(CN(C)C)n1 | 3.03% [at 12.8 µM] (inactive) |
| CC(=O)OCC(COC(C)=O)OC(C)=O | 1.12% (inactive) |
| O=C(O)c1ccccc1C(=O)Nc1ccc(S(=O)(=O)Nc2nccs2)cc1 | 0.262% (inactive) |
| O=C(NCN1CCOCC1)c1cnccn1 | 5.4% (inactive) |
| COc1ccc(C(=O)N2CCN(CC(=O)N3CCOCC3)CC2)cc1 | -11.5% (inactive) |
| COC(=O)c1ccc(O)cc1 | 8.08% (inactive) |
| O=c1[nH]c(=O)c2ccccc2o1 | 4.5% (inactive) |
| NC(=O)CC[C@@H](N)C(=O)O | 14.2% (inactive) |
| O=C(O)Cc1cn(-c2ccccc2)nc1-c1ccc(Cl)cc1 | -14.1% (inactive) |
| Cc1c(Cn2ccnc2)c2ccccc2n1CCC(=O)O | -4.93% (inactive) |
| O=c1[nH]cnc2nc[nH]c12 | -2.97% (inactive) |
| CCN(CC)S(=O)(=O)c1ccc(C(=O)O)cc1 | -0.0835% (inactive) |
| N[C@@H](Cc1ccc(O)cc1)C(=O)O | -1.02% (inactive) |
| NS(=O)(=O)c1ccc(NC(=O)CCC(=O)O)cc1 | 2.88% (inactive) |
| CNCc1ccccc1 | -0.151% (inactive) |
| O=C(OOC(=O)c1ccccc1)c1ccccc1 | -4.34% (inactive) |
